The supplement of paper PMC6555819

Key:
Assay in all cases: PBM binding z-score (relative to random genomic background probes); higher = stronger binding; sequences stand for … in GC…GCGATTGACAGCGTAGAATGAAGG
[1] = test system: PPARg:RXRa IVT, anti-PPARg (NR concentration 270 nM, RXRa partner concentration 90 nM)
Procedure, shortened: (§1)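 Each nuclear receptor dimer, without ligand, was incubated for 1 h on custom Agilent 4×180K protein-binding microarrays. Binding was detected with antibodies against each partner (one per run), and scanned fluorescence was regression-normalized. The binding z-scores are referenced to random human genomic background probes.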

[2] = test system: PPARg DBDmut:RXRa IVT, anti-PPARg (DBD mutation: PPARg1 K132A/R137A, NR concentration 270 nM, RXRa partner concentration 90 nM)
Procedure, shortened: as §1

[3] = test system: PPARg DBDmut IVT, anti-PPARg (DBD mutation: PPARg1 K132A/R137A, NR concentration 270 nM)
Procedure, shortened: as §1

[4] = test system: PPARg homodimer (NR concentration 180 nM)
Procedure, shortened: as §1

[5] = test system: PXR:RXRa (NR concentration 270 nM, RXRa partner concentration 90 nM)
Procedure, shortened: as §1

[6] = test system: PXR homodimer (NR concentration 270 nM)
Procedure, shortened: as §1

[7] = test system: RARa:RXR (NR concentration 270 nM, RXRa partner concentration 90 nM)
Procedure, shortened: as §1

[8] = test system: RARa homodimer (NR concentration 270 nM)
Procedure, shortened: as §1

[9] = test system: RARb:RXRa (NR concentration 270 nM, RXRa partner concentration 90 nM)
Procedure, shortened: as §1

[10] = test system: RARb homodimer (NR concentration 270 nM)
Procedure, shortened: as §1

Sequence	PBM binding z-score [1]	PBM binding z-score [2]	PBM binding z-score [3]	PBM binding z-score [4]	PBM binding z-score [5]	PBM binding z-score [6]	PBM binding z-score [7]	PBM binding z-score [8]	PBM binding z-score [9]	PBM binding z-score [10]
TCTATTAGTTGATTAGGGCAACCGAAACAGCGGA	1.84	0.572	0.488	1.34	0.609	0.491	1.03	1.33	0.953	0.738
ATATGTAGGTTAGCTGAGGTCATTCAGACTAGGC	6.48	2.26	1.4	3.04	6.68	6.09	4.95	1.7	3.34	4.04
TAGCCTAGGGCATTCAGGGGCCAGTATAGAAAGC	0.75	-0.631	-1.01	-0.114	-0.0151	-0.113	0.405	-0.803	1.42	1.35
AGAATGAGGTCATACGTAGATCAGGGAAGAAAGT	6.69	1.6	2.79	2.06	4.89	1.94	5.04	1.17	4.84	3.6
AGCGAAAGGTCGAGGTGAGTATAGAGAAAGGGAA	2.26	0.0948	0.386	1.75	2.52	0.259	3.19	0.743	4.03	2.64
GATACAGGGTCGGCTAGAGGCCAGAGTATGGAAA	-0.134	-0.784	-0.716	0.88	0.712	-0.222	1.39	-0.471	1.56	1.32
CCTCGGAGGACAACAGGAGGTCATAGCTGCCAGA	0.613	-0.597	-1.12	1.63	3.72	1.1	3.52	0.48	2.93	3.71
CGTCCGAGGTCAAGGTCAGTGAAAGAGACTCGAA	5.07	0.688	-0.148	4.23	5.51	1.87	6.15	1.57	5.71	5.16
CGAACTAGGTCGAGGACAGTGAATCTCCGCACGC	5	0.082	-0.0951	-0.11	-0.012	-0.207	0.419	-0.18	1.64	1.18
CCTAGTGGGCCAAGGTCATTGATCAGTCAAAGCA	4.38	-0.821	-0.95	2.36	3.66	1.8	3.56	0.113	3.36	3.28
TAGCCGAGGTCATTCAGGGGCCAGTATAGAAAGC	3.9	1.06	1.57	4.27	5.92	2.27	6.51	0.64	5.27	4.49
CGAACTAGGTCAAGGACAGTAAATCTCCGCACGC	7.98	5.28	4.25	3.13	1.1	0.317	2.19	0.685	3.67	2.91
GCTTACAGGTCAAAGGTTATAGCATGAATAGAAT	6.3	2.55	3.43	3.21	6.17	0.923	7.96	0.992	4.93	3.69
TGAATGAGGTTAAATATCAGGGAACGTGGCGTCG	2.35	0.916	0.956	0.766	1.35	0.413	1.91	0.347	2.17	0.735
TAGCCTAGGTTATGGGCCAGTATACCACGCGAAC	0.996	-0.249	-0.26	0.0998	-0.0911	-0.214	0.27	-0.107	0.734	0.24
TAGCCTAGTTCATGCGGGCCAGTATAGTGTCGGC	0.949	-0.253	-0.528	-0.545	0.59	0.113	-0.185	-0.774	1.05	0.519
GCTGCTAGGTCAACTGATGGCCAGCTAAAGCTCG	4.14	-0.855	-0.449	1.12	1.1	-0.837	1.88	-0.722	4.23	3.32
AATACAGGGTCATCGTACGCCAGAGTACGCACAG	4.44	3.9	1.45	3.42	4.53	0.995	5.47	1.81	4.45	3.46
AGAATGAGGTTAAACGTAGATCAGGGAAGAAAGT	3.75	1.56	1.02	1.3	1.73	0.319	2.69	0.469	2.23	1.19
CCTACTGGGCCATTCAGAGGTCAATGATCATATG	4.62	0.0847	-0.339	1.92	3.89	0.827	3.93	0.374	3.42	4.28
CGTCCAAGGTCAGCGGGTCAGTGAAAGCGACGTG	3.48	-0.302	-0.244	3.27	3.9	1.09	5.13	1.34	5.2	4.69
AATACAGGGTGACTAGGCCAGAGTAGGTACGAAT	3.48	1.24	0.872	0.246	0.11	0.336	0.341	0.259	0.856	0.729
CCTGCGAGGTCATGGTCAGCTAATCTACAGTATG	4.21	2.09	1.64	4.94	5.39	1.06	5.88	1.08	5.01	4.02
TAGCCTAGGTCATTCAGGGGCCAGCATAGAAAGC	2.78	0.63	0.0516	1.32	2.37	-0.172	3.95	-0.134	3.92	3.42

Sequence	PBM binding z-score [1]	PBM binding z-score [2]	PBM binding z-score [3]	PBM binding z-score [4]	PBM binding z-score [5]	PBM binding z-score [6]	PBM binding z-score [7]	PBM binding z-score [8]	PBM binding z-score [9]	PBM binding z-score [10]
CGAACGAGGTCATGAGTTGATAGCAAATGCCGAT	6.46	1.73	1.44	2.84	5.17	0.602	5.48	0.273	5.23	3.94
CCTTACGGGTCAAGGTTATAGCCCGGGTGGTACG	3.44	-0.234	-0.862	1.69	3.43	0.303	4.46	0.676	4.33	3.8
AGTCAAAGTTGAGGACGAGGTAACGTAAAGCACG	0.639	0.307	-0.0552	0.137	0.261	-0.0592	0.951	0.0325	1.46	1.01
TACCCTAGGTCATTCAGGGGCCAGTATAGAAAGC	3.23	-0.205	0.64	2.57	2.68	0.936	3.65	0.569	4.13	3.8
TAGCCTAGGTCACATCGGGCCAGTATACGCTATA	3.51	0.246	-0.263	0.979	2.26	-0.395	2.25	-0.254	3.84	2.63
CGAACTAGGTCGTCCAGGACAGTGAATACATTGA	4.97	0.213	0.237	-0.545	0.256	-0.263	0.281	-0.365	1.14	0.392
AGTCAAAGTTTATCTAGGTAACGTAAGATATGCT	4.84	1.23	1.54	-0.0246	0.694	0.675	0.503	0.429	1.93	0.612
CAAACTAGGTCACAAAAGGTCAAAGTCGAATGAC	8.79	3.52	2.98	6.01	6.68	3.59	7.57	3.85	5.37	5.82
TTACCAAGGTGAAAGGTCGTTGCTGCACGCCTTG	5.07	0.655	0.268	1.88	3.88	0.364	5.58	-0.419	3.14	2.59
CGTCAAAGTCCAAGGTAACGTAACAGAAAGCAGC	0.33	0.185	0.896	0.652	-0.079	0.233	0.165	0.428	1.52	0.655
CGAACTAGGTCATTGACAGGACAATGAATAGTAA	8.41	3.96	1.94	1.77	2.07	0.487	2.45	0.188	3.77	2.88
ACTTAAGGGTCAACGAGGTTATAGCACGCGTATA	4.06	2.52	3.33	4.43	6.26	6	6.74	2.01	5.29	4.31
CGAACTAGGTCATCCAGGACCGTGAATACATTGA	8.09	1.32	0.732	1.83	1.34	-0.0905	1.84	0.294	3.6	2.57
ATATGTAGTTTATCGGGTCATTCAGTTTGCGCAT	3.77	1.29	1.84	1.72	3.46	7.31	3.03	1.18	2.26	2.91
ATATGTAGGTTATCGGGTCATACAGTTTGCGCAT	7.62	3.33	1.78	2.48	3.54	2.74	4	1.32	2.75	3.17
AGAATGAGGTTAAGTTCAGGGAAACAGAATACAT	3.33	1.62	0.811	1.08	3.31	1.91	3.03	0.895	3.17	2.6
CCTTACGGGTCCCTCCAGGTTATAGCATCGGAGT	-0.601	-1.12	-1.29	0.547	0.139	-0.00641	0.181	-0.487	0.0941	0.0845
CGTCCAAGGTCGAAGGTCAGTGAAGAGATGACGG	2.36	-0.273	-0.43	1.19	3.61	0.105	5.45	0.117	3.98	3.62
GCTGCGAGGTCAACTGATGGTCAGCTAAAGCTCG	4.26	0.48	-0.29	3.57	5.49	0.673	5.93	0.38	–	4.83
AGAATGGGGTTACCAAAGATCAGGGAAACGCTTG	4.08	1.57	1.15	1.96	3.04	0.0687	3.76	-0.368	2.18	1.08
CAAACTAGTTCAAGAGGTCAAAGTCCGCTTCCCG	2.96	-0.123	0.442	5.22	5.97	5.56	6.53	2.22	4.52	4.85
AAAACAGGGTCATCGTAGGCCAGAGTACGCACAG	5.24	4.19	2.83	6.6	5.51	0.625	5.95	0.959	4.44	3.68
CGAACTAGGTCACCCAGGACAGTGAATACATTGA	8.55	3.12	2.38	2.12	1.88	1.13	2.54	1.21	4.25	3.34
CCAGACAGGTGAGAAGGTAACTCAGCCTCGATTA	0.964	-0.28	-0.249	1.03	0.228	0.138	0.486	0.698	0.666	0.841
